PubChem BioAssay (NCATS)
Where “and” joins values, the source holds several entries; their conditions need not be identical. Identical values can stand only once. Inconclusive results are not listed. Calls of active or inactive are those of the source. The call rests on the fitted dose curve; in most records, active means well fitted curve in the direction sought with a large enough effect; inconclusive means small, poorly fitted or top-dose-only effect, or another doubt; inactive means no such curve, though single readings can be large; an effect the other way counts as inactive or inconclusive.

Experiments:
HaCat [1] = assay: Cytotoxic Profiling of Annotated Libraries Using Quantitative High-Throughput Screening (AID 1296008); settings: Five cell lines viability, CellTiter-Glo ATP luminescence, 48-72 h; max response: stronger effect = lower value; further: nearly all actives have a fitted effect of over 60% in size
How it was run: (§1)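 Cytotoxicity was measured as CellTiter-Glo ATP luminescence, read after 10 min at room temperature. Compound treatment of the cells lasted 48 or 72 hr at 37 degrees Celsius in a qHTS format.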

KB-3-1 = assay: as above; settings: Five cell lines viability, CellTiter-Glo ATP luminescence, 48-72 h; max response: stronger effect = lower value
How it was run: as §1

NIH3T3 = assay: as above; settings: Five cell lines viability, CellTiter-Glo ATP luminescence, 48-72 h; max response: stronger effect = lower value
How it was run: as §1

HACAT [2] = assay: qHTS assay to identify novel small-molecules to repurpose for Merkel cell carcinoma treatment (AID 1296009); settings: MCC and control cell lines, CellTiter-Glo viability, 72 h; at 44.8 µM (top of the series) unless noted; further: nearly all actives have a fitted effect of over 60% in size; further: potency means the concentration at half of the fitted maximal effect
How it was run: (§2)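 72 hr, 37 degree celsius; NPC 8-pt / MIPE 11-pt dose response; compound pinned in DMSO; CellTiter-Glo, 10 min RT, luminescence; normalized to no-cell and DMSO controls.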

MCC-13 = assay: as above; settings: MCC and control cell lines, CellTiter-Glo viability, 72 h; series mostly up to 46 µM
How it was run: as §2

MCC-26 = assay: as above; settings: MCC and control cell lines, CellTiter-Glo viability, 72 h; series mostly up to 46 µM
How it was run: as §2

UISO = assay: as above; settings: MCC and control cell lines, CellTiter-Glo viability, 72 h; series mostly up to 46 µM
How it was run: as §2

C33A = assay: Primary qHTS to identify gynecologic anti-cancer compounds using libraries of approved drugs and bioactive compounds (AID 1345084); settings: Gynecologic cancer cell panel viability, ATPlite luminescence, 48 h; series mostly up to 57.5 µM; further: nearly all actives have a fitted effect of over 55% in size
How it was run: (§3)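 48 h compound exposure at 37 C, 5% CO2; five-point qHTS. ATPlite luminescence readout of cell ATP.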

CAOV3 = assay: as above; settings: Gynecologic cancer cell panel viability, ATPlite luminescence, 48 h; series mostly up to 57.5 µM
How it was run: as §3

CASKI = assay: as above; settings: Gynecologic cancer cell panel viability, ATPlite luminescence, 48 h; series mostly up to 57.5 µM
How it was run: as §3

Es-2 = assay: as above; settings: Gynecologic cancer cell panel viability, ATPlite luminescence, 48 h; series mostly up to 57.5 µM
How it was run: as §3

HeLa = assay: as above; settings: Gynecologic cancer cell panel viability, ATPlite luminescence, 48 h; series mostly up to 57.5 µM
How it was run: as §3

Hek293T [3] = assay: as above; settings: Gynecologic cancer cell panel viability, ATPlite luminescence, 48 h, control line for the selectivity index; series mostly up to 57.5 µM
How it was run: as §3

JEG-3 = assay: as above; settings: Gynecologic cancer cell panel viability, ATPlite luminescence, 48 h; series mostly up to 57.5 µM
How it was run: as §3

OV90 = assay: as above; settings: Gynecologic cancer cell panel viability, ATPlite luminescence, 48 h; series mostly up to 57.5 µM
How it was run: as §3

MKL-1 = assay: qHTS assay to identify novel small-molecules to repurpose for Merkel cell carcinoma treatment (AID 1296009); settings: MCC and control cell lines, CellTiter-Glo viability, 72 h; series mostly up to 46 µM; further: nearly all actives have a fitted effect of over 60% in size; further: potency means the concentration at half of the fitted maximal effect
How it was run: as §2

MKL-2 = assay: as above; settings: MCC and control cell lines, CellTiter-Glo viability, 72 h; series mostly up to 46 µM
How it was run: as §2

WaGa = assay: as above; settings: MCC and control cell lines, CellTiter-Glo viability, 72 h; series mostly up to 46 µM
How it was run: as §2

HEK293T [4] = assay: as above; settings: MCC and control cell lines, CellTiter-Glo viability, 72 h; at 44.8 µM (top of the series) unless noted
How it was run: as §2
On the % scale 0 is the no-effect control and ±100 the full control effect.

COc1cc2c(cc1OC)C(C(C(=O)N(CCc1ccc(OC)c(OC)c1OC)CCc1ccc(OC)c(OC)c1OC)c1ccccc1)=NCC2 (configuration not stated)
inactive: outcome (HaCat [1]) | max response (KB-3-1) 28% | max response (NIH3T3) 0.673% | outcome (HACAT [2]) | Potency (MCC-13) | Potency (MCC-26) | Potency (UISO) | Potency (C33A) | Potency (CAOV3) | Potency (CASKI) | Potency (Es-2) | Potency (HeLa) | Potency (Hek293T [3]) | Potency (JEG-3) | Potency (OV90)

Oc1ccc(O)cc1
active: Potency (MKL-1) 5.31 µM | Potency (MKL-2) 4.73 µM | Potency (WaGa) 1.88 µM
inactive: outcome (HaCat [1]) | max response (KB-3-1) -4.96% | max response (NIH3T3) -10.8% | outcome (HACAT [2]) | Potency (MCC-13) | Potency (MCC-26) | Potency (C33A) | Potency (CAOV3) | Potency (CASKI) | Potency (Es-2) | Potency (HeLa) | Potency (Hek293T [3]) | Potency (JEG-3) | Potency (OV90)

NC[C@H]1O[C@H](O[C@H]2[C@H](O)[C@@H](O[C@H]3O[C@H](CO)[C@@H](O)[C@H](N)[C@H]3O)[C@H](N)C[C@@H]2N)[C@H](N)[C@@H](O)[C@@H]1O
inactive: outcome (HaCat [1]) | max response (KB-3-1) -1.35% and -3.36% | max response (NIH3T3) 1.61% | outcome (HACAT [2]) inactive [at 17.4 µM] | Potency (MCC-13) | Potency (MCC-26) | Potency (MKL-1) | Potency (MKL-2) | Potency (UISO) | Potency (WaGa) | Potency (C33A) | Potency (CASKI) | Potency (Es-2) | Potency (HeLa) | Potency (Hek293T [3]) | Potency (JEG-3) | Potency (OV90)

C=C1C(=C/C=C2\CCC[C@]3(C)[C@@H]([C@H](C)/C=C/[C@@H](O)C4CC4)CC[C@@H]23)C[C@@H](O)C[C@@H]1O
inactive: outcome (HaCat [1]) | max response (KB-3-1) 29.7% | max response (NIH3T3) -35.8% | outcome (HACAT [2]) | Potency (MCC-13) | Potency (MCC-26) | Potency (C33A) | Potency (CASKI) | Potency (Es-2) | Potency (HeLa) | Potency (Hek293T [3]) | Potency (JEG-3) | Potency (OV90)

OCc1ccccc1O
inactive: max response (HaCat [1]) -18.5% | max response (KB-3-1) -3.85% | max response (NIH3T3) 3.42% | outcome (HEK293T [4]) | Potency (MCC-13) | Potency (MCC-26) | Potency (MKL-1) | Potency (MKL-2) | Potency (UISO) | Potency (WaGa) | Potency (C33A) | Potency (CAOV3) | Potency (CASKI) | Potency (Es-2) | Potency (HeLa) | Potency (Hek293T [3]) | Potency (JEG-3) | Potency (OV90)

Cc1ccc(Nc2c(F)cccc2Cl)c(CC(=O)O)c1
inactive: outcome (HaCat [1]) | max response (KB-3-1) -12.9% and 2.03% | max response (NIH3T3) 2.46% | outcome (HACAT [2]) | Potency (MCC-13) | Potency (MCC-26) | Potency (MKL-1) | Potency (MKL-2) | Potency (UISO) | Potency (WaGa) | Potency (C33A) | Potency (CASKI) | Potency (Es-2) | Potency (HeLa) | Potency (Hek293T [3]) | Potency (JEG-3) | Potency (OV90)

C=CCc1ccc(O)c(OC)c1
inactive: max response (HaCat [1]) -0.0642% | max response (KB-3-1) 3.55% | max response (NIH3T3) 3.27% | outcome (HEK293T [4]) | Potency (MCC-13) | Potency (MCC-26) | Potency (MKL-1) | Potency (MKL-2) | Potency (UISO) | Potency (WaGa) | Potency (C33A) | Potency (CAOV3) | Potency (CASKI) | Potency (Es-2) | Potency (HeLa) | Potency (Hek293T [3]) | Potency (JEG-3) | Potency (OV90)

CCC(=O)c1c(O)cc(O)cc1O
inactive: max response (HaCat [1]) 3.62% | max response (KB-3-1) -16.9% | max response (NIH3T3) 0.801% | outcome (HEK293T [4]) | Potency (MCC-13) | Potency (MCC-26) | Potency (MKL-1) | Potency (MKL-2) | Potency (UISO) | Potency (WaGa) | Potency (C33A) | Potency (CAOV3) | Potency (CASKI) | Potency (Es-2) | Potency (HeLa) | Potency (Hek293T [3]) | Potency (JEG-3) | Potency (OV90)

Cc1onc(-c2c(Cl)cccc2Cl)c1C(=O)N[C@@H]1C(=O)N2[C@@H]1SC(C)(C)[C@@H]2C(=O)O
inactive: max response (HaCat [1]) -4.29% | max response (KB-3-1) -7.64% and 7.08% | max response (NIH3T3) -14.9% and -2.17% | outcome (HEK293T [4]) | Potency (MCC-13) | Potency (MKL-1) | Potency (MKL-2) | Potency (UISO) | Potency (WaGa) | Potency (C33A) | Potency (CAOV3) | Potency (CASKI) | Potency (Es-2) | Potency (HeLa) | Potency (Hek293T [3]) | Potency (JEG-3) | Potency (OV90)

COc1c2occc2c(OC)c2c(=O)cc(C)oc12
inactive: outcome (HaCat [1]) | max response (KB-3-1) 9.91% | max response (NIH3T3) -9.5% | outcome (HACAT [2]) | Potency (MCC-13) | Potency (MKL-1) | Potency (MKL-2) | Potency (UISO) | Potency (WaGa) | Potency (C33A) | Potency (CAOV3) | Potency (CASKI) | Potency (Es-2) | Potency (HeLa) | Potency (JEG-3) | Potency (OV90)

CCN(CCCCOC(=O)c1ccc(OC)c(OC)c1)C(C)Cc1ccc(OC)cc1 (configuration not stated)
inactive: outcome (HaCat [1]) | max response (KB-3-1) -8.65% | max response (NIH3T3) -18.2% | outcome (HACAT [2]) | Potency (MCC-13) | Potency (MKL-1) | Potency (MKL-2) | Potency (UISO) | Potency (WaGa) | Potency (C33A) | Potency (CAOV3) | Potency (CASKI) | Potency (Es-2) | Potency (HeLa) | Potency (Hek293T [3]) | Potency (JEG-3)

NC(CS)C(=O)O (configuration not stated)
inactive: outcome (HaCat [1]) | max response (KB-3-1) -0.484% | max response (NIH3T3) -3.73% | outcome (HACAT [2]) | Potency (MCC-13) | Potency (MCC-26) | Potency (MKL-1) | Potency (MKL-2) | Potency (UISO) | Potency (WaGa) | Potency (C33A) | Potency (CASKI) | Potency (Es-2) | Potency (HeLa) | Potency (Hek293T [3]) | Potency (JEG-3) | Potency (OV90)

CCCCOc1ccc(C(=O)CCN2CCCCC2)cc1
active: Potency (MKL-1) 9.44 µM | Potency (MKL-2) 2.66 µM | Potency (WaGa) 23.7 µM
inactive: outcome (HaCat [1]) | max response (KB-3-1) 0.445% | max response (NIH3T3) -2.83% | outcome (HACAT [2]) | Potency (MCC-13) | Potency (C33A) | Potency (CASKI) | Potency (HeLa) | Potency (JEG-3) | Potency (OV90)
